Assay results: PubChem BioAssay AID588849 (Broad Institute, 2011)
Potency and affinity values are given separately. The source made the active and inactive calls. No rule for the calls is given here.

What follows are molecules tested against CAAX prenyl protease 2 (Homo sapiens) (UniProt Q9Y256) (assay: inhibition of Ras-converting CAAX protease Rce1 – biochemical, yeast membranes, quenched-peptide fluorescence, cherry-pick, dose response (AID 588849)). Details: yeast membrane fractions expressing human Rce1, quenched-peptide fluorescence, 4 h; series mostly up to 10 µM; activity change, negative = inhibition: at the top concentration.
Chain of CAAX prenyl protease 2 (Homo sapiens) (Q9Y256 whole entry, looked up): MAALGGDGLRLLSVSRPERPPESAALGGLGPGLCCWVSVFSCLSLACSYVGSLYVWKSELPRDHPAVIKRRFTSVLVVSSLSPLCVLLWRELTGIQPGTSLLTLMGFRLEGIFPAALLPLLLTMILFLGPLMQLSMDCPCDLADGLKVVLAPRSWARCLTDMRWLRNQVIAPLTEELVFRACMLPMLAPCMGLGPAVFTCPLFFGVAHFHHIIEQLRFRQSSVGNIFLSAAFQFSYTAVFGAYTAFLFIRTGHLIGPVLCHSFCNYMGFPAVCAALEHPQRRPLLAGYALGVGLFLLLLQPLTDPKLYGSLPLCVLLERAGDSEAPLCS

Compound | activity change, negative = inhibition
COc1ccc2c3c([nH]c2c1)C(C)=NCC3 | -20.8% (inactive)
Clc1ccc(C[n+]2c(-c3ccccc3)cc(-c3ccccc3)cc2-c2ccccc2)cc1 | -6.03% (inactive)
COCCCn1c(N)c(C(=O)NCc2ccco2)c2nc3ccccc3nc21 | -9.4% [at 3.5 µM] (inactive)
c1ccc(CCCN2CCN(CCOC(c3ccccc3)c3ccccc3)CC2)cc1 | -11.3% (inactive)
Cc1ccnc(-n2c(-c3ccco3)nc3ccccc3c2=O)c1 | -11.6% (inactive)
Cc1nccc2c1[nH]c1ccccc12 | -11% (inactive)
Cc1ccc(-c2nc3ccc(C)cn3c2CC(=O)N(C)C)cc1 | -1.44% (inactive)
CCOC(=O)[C@@H]1[C@H]2COc3ccc(Br)cc3[C@@H]2N2C(=O)N(c3cccc(C)c3)C(=O)[C@]12C | 9.31% (inactive)
Cc1oc(-c2cccs2)nc1CSCC(=O)N1CCC2(CC1)OCCO2 | -11.5% (inactive)
CN1CC(C(=O)c2ccc(Cl)cc2)C(c2ccc(Cl)cc2Cl)C1 (centres undefined) | -9.21% (inactive)
C=CCn1c(O)c(C(CC)=Nc2ccc(N(CC)CC)cc2)c(=O)[nH]c1=O | -10.2% (inactive)
CN1CCN(c2ccc([N+](=O)[O-])c(Sc3nncn3C)c2)CC1 | 7.77% (inactive)
C=CC[N+]1(C)CC[C@]23c4c5ccc(O)c4O[C@H]2C(=O)CC[C@@]3(O)[C@H]1C5 (some centres undefined) | -13.8% (inactive)
Cc1ccc(-c2cc(-c3ccccc3)cc(-c3ccccc3)[n+]2-c2ccccc2)cc1 | -3.09% (inactive)
